# HIF-2a inh – HIF-2a reporter inhibitors, primary screen, luminescence, 786-0 RCC cells; 786-0 RCC cells HIF-2a reporter, luciferase luminescence, overnight; inhibition, % at 18.8 µM; hit rate 0.72% among 360,000;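 active = inhibition of the luminescence signal of 40% or more relative to plate controls, in a single-dose primary screen at 18.75 µM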
# MITF TRPM1 inh – inhibitors of MITF-dependent TRPM1 promoter reporter, primary screen, cell-based, SK-MEL-5, single point, luciferase. inhibition, % at 12.5 µM. hit rate 0.83% among 330,000. AID 488899, 2010. SK-MEL-5 TRPM1 promoter luciferase, 24 h;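 active = mean inhibition across replicates of 60% or more, whatever share of single replicates reaches that level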
# CHOP inh – inhibitors of CHOP promoter induction, primary screen, cell-based, unfolded protein response, luciferase reporter; CHO-K1 CHOP-promoter luciferase, tunicamycin-induced, 15-18 h; inhibition, % at 10 µM; hit rate 3.8% among 220,000; AID 2732, 2010;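 active = compounds that reduced the stress-induced luciferase reporter signal by more than about 70% of percent inhibition, limit read from the data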;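 note: 0% = tunicamycin plus vehicle and 100% = wells without tunicamycin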
# CF NFkB inh – inhibitors of PAF-induced NF-kB signaling, primary screen, cell-based, GFP fluorescence, uHTS. KKLEB NF-kB-GFP reporter, GFP fluorescence overnight. hit rate 0.86% among 360,000. inhibition, % at 5 µM;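 active = at least 50% inhibition at 5 µM, scaled per plate between neutral and stimulator controls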;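 note: PAF is a Pseudomonas aeruginosa culture filtrate used as stimulus; plate controls were PAF-stimulated DMSO wells for no effect and unstimulated DMSO wells for full effect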
# KKLEB tox – cytotoxicity in KKLEB CF airway cells, primary screen, cytotoxicity control for CF NF-kB inhibitor project, cell-based, uHTS, fluorescence assay plates | KKLEB CF airway cells viability, ATPlite luminescence, overnight; active compounds read low; cells stimulated with P. aeruginosa culture filtrate | activity change (cytotoxicity), % at 5 µM | hit rate 0.36% among 360,000 | AID 602141, 2011;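 active = corrected activity change at or below -50% at 5 µM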
# Peg3 prom inh – Peg3 promoter-driven luciferase inhibitors, primary screen, cell-based, HeLa, luciferase luminescence; HeLa PEG-Prom luciferase reporter, overnight; inhibition, % at 20 µM; hit rate 1.7% among 360,000; AID 588405, 2011;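 active = inhibition of at least 50% at 20 µM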
# * hit, by the source's call; / = no result shown. Most compounds without a hit are left out; they make up all but 4.3% or so of the library.
SMILES,HIF-2a inh,MITF TRPM1 inh,CHOP inh,CF NFkB inh,KKLEB tox,Peg3 prom inh
FC(F)(F)c1cc(-c2cccs2)nc(-n2cc(Cl)cn2)n1,-11,3,85*,4,-7,-2
CC(=O)OCC(=O)C1(O)CCC2C3CCC4=CC(=O)C=CC4(C)C3C(=O)CC21C (stereo unspecified),4,2,/,14,4,1
Cc1ccc(S(=O)(=O)N2CCN(C(=O)C3CCN(c4ncnc5sc(C)c(C)c45)CC3)CC2)c(C)c1,21,12,/,3,-5,28
CC(C)(C)NC(=O)CON=C1c2ccccc2-c2ccccc21,-21,10,68,10,-17,11
Cc1ccc(Cl)cc1N1CCN(C(=O)c2cn(C)c(=O)c3c2c2ccccc2n3C)CC1,6,-3,79*,17,-14,43
CN(C(=O)Cn1nnc(-c2cccnc2)n1)C1CCCCC1,/,/,0,/,/,/
CC(=O)ON=C1C=CC(=C(C#N)c2ccccc2)C=C1,-17,/,/,80*,-39,29
CSc1nsc(/C=C/Nc2ccc(C)c(C)c2)c1C#N,-155,-7,87*,-12,-2,-104
C=C[C@]1(C)C=C2C(=O)[C@@]3(O)OC(=O)[C@@]4(CCCC(C)(C)[C@H]34)[C@@]2(O)CC1,97*,/,/,88*,-99*,99*
O=C(CCC(=O)N1CCOc2ccc(Cl)cc21)NCCCN1CCC(Cc2ccccc2)CC1,-11,6,/,35,-21,75*
CC(C)CCNc1ncnc2c1nnn2Cc1ccccc1Cl,-34,0,79*,-6,-4,11
CCc1cc2c(COC(=O)c3cccc(S(C)(=O)=O)c3)cc(=O)oc2cc1O,0,3,/,12,-5,28
NC(CCc1ccccc1)c1csc(NC(=O)Nc2cccc(C(F)(F)F)c2)n1 (stereo unspecified),6,/,/,16,-6,95*
Cc1ccc(S(=O)(=O)NCCC(=O)Nc2ccc(Cl)c(Cl)c2)cc1C,5,8,69,8,7,17
CCN(CC)S(=O)(=O)c1ccc(C)c(NC(=O)COc2ccc(Cl)cc2Br)c1,12,16,74*,5,-1,47
COc1ccc(-n2nc3cc(C)c(NC(=S)NC(=O)c4ccccc4C)cc3n2)cc1,-163,-25,-19,55*,-59*,-239
COc1ccccc1-c1nc(-c2ccccn2)no1,43*,45,59,-27,-29,47
Cc1nn(Cc2ccc(Cl)c(Cl)c2)c(C)c1NC(=O)c1cc(-c2ccco2)on1,10,19,87*,1,-14,40
Clc1ccc(Cn2ncc3c(NCc4ccccc4)ncnc32)c(Cl)c1,/,/,81*,/,/,/
CCCS(=O)(=O)c1c(S(=O)(=O)CCC)c2c(C)cccn2c1C(=O)N/N=C/c1cc(O)cc(O)c1,10,58,60,11,0,53*
Cc1nn(CC(=O)Nc2ccc3c(c2)OCO3)c(C)c1Cl,-62,-24,/,-20,-2,-86
Cc1ccc(-c2nc(NCCCO)c3ccccc3n2)cc1,-19,-3,/,-16,4,11
Cc1cc(C(=O)COC(=O)CNC(=O)c2ccccc2)c(C)n1CC1CCCO1 (stereo unspecified),-17,16,90*,-14,6,26
CC(C)(C)NC(=O)CN(Cc1ccc2c(c1)OCO2)C(=O)CNS(=O)(=O)c1ccccc1,13,-3,/,-20,14,8
S=C(Nc1cccc(Cl)c1)Nc1ccccc1Oc1ccccc1,-12,2,74*,-9,9,12
SMILES,HIF-2a inh,MITF TRPM1 inh,CHOP inh,CF NFkB inh,KKLEB tox,Peg3 prom inh
COc1ccc(CNc2nc3c(c(=O)n(Cc4ccc(Br)cc4)c(=O)n3C)n2C)cc1,26,24,73*,25,-14,48
Cc1cccc(-c2cc3c(N=O)c4ccccc4c-3n[nH]2)c1,-157,-4,85*,-25,4,-114
O=C(N/N=C\c1ccc([N+](=O)[O-])s1)c1cncc(Br)c1,-23,78*,95*,12,16,63*
CCc1nc2c(OCc3ccccc3)cccn2c1N(Cc1ccccc1)C(C)=O,16,/,/,7,-1,16
CC1Cc2ccccc2N1C(=O)C(C)n1cc(C(F)(F)F)cc(Cl)c1=O (stereo unspecified),9,12,/,-9,5,-2
CCC(=O)OCC(=O)C1(OC(=O)CC)[C@H](C)C[C@H]2[C@H]3[C@H]([C@@H](O)C[C@@]21C)[C@@]1(C)C=CC(=O)C=C1C[C@H]3Cl (stereo partly specified),28,-14,/,69*,32,-9
CC(=O)CSc1nnc(-c2ccc3c(c2)OCO3)o1,-28,-3,-16,-18,2,-70
c1ccc(C[n+]2cccc3c4ccccc4ccc32)cc1,6,62*,-10,-13,0,16
O=C(N/N=C/c1ccc([N+](=O)[O-])s1)C(O)c1ccccc1 (stereo unspecified),-6,69*,49,-16,1,11
COc1ccccc1-c1nnc(NC(=O)c2ccc3c(c2)OCO3)s1,-42,-4,69,59*,-56*,30
Cc1ccc2nc(-c3ccccc3)nn2c1,20,42,/,-17,-10,43
O=C(CNC(=O)OCc1ccccc1)NCC(=O)Oc1ccc([N+](=O)[O-])cc1,10,1,/,-8,3,-3
Cc1cc(NC(=O)CCCN2C(=O)/C(=C/c3cccs3)SC2=S)no1,22,11,76*,18,-14,38
CCOC(=O)[C@]12CCCC=C1N(Cc1ccc(Cl)cc1Cl)C(=O)[C@H](CC(=O)N1CCSCC1)C2,7,/,/,/,/,/
O=C(COC(=O)c1ccc(O)cc1O)NC(=O)Cc1ccccc1,4,3,/,-2,-3,4
COc1cc(/C=C(\C#N)c2nc3ccccc3[nH]2)ccc1OC(=O)c1ccco1,-168,-1,27,-48,3,-97
CC1CC(C)(C)Nc2ccc(N=O)cc21 (stereo unspecified),12,61*,96*,71*,-20,84*
COc1ccccc1C(=O)NCCC(=O)NCC1COc2ccccc2O1 (stereo unspecified),15,3,/,1,2,5
Cc1ccc(C(CC(=O)NCCCN(C)C)c2ccc(OC(C)C)cc2)cc1 (stereo unspecified),12,2,-13,0,1,-29
COc1ccc(OC)c(C(=O)C(=O)c2cc(OC)ccc2OC)c1,16,-5,/,-3,-22,13
CC(C)(C)NCC(O)COc1nsnc1N1CCOCC1 (stereo unspecified),/,/,-6,/,/,/
FC(F)(F)c1cc(-c2ccccc2)nc(N2CCCCC2)n1,11,0,20,6,-9,-3
